Screen size: about 290,000 compounds; about 11,000 (3.8%) were called active. What follows is part of a selection rich in actives, with near analogues and random picks from the rest. A number with no mark means an inactive call.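 The calls were made as follows: active = mean replicate inhibition above about 79%, with every replicate also reaching it (limit read from the data); inconclusive = only one of the two criteria met; inactive = mean below limit and not every replicate reaching it.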

FAD-linked sulfhydryl oxidase ALR (Homo sapiens), sequence (P55789 whole entry, looked up): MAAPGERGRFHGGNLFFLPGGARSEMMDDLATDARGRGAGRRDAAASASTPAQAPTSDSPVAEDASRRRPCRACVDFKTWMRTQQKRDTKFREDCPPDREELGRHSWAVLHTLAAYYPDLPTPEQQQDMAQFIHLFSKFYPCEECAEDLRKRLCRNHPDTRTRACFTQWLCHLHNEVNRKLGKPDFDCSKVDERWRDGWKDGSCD

The assay concerns the target FAD-linked sulfhydryl oxidase ALR (Homo sapiens) (UniProt P55789). Briefly: inhibitors of human ALR sulfhydryl oxidase, primary screen, biochemical, H2O2 detection, HRP-luminol luminescence, single point (AID 485317). The settings on record: purified ALR, DTT oxidation, hits give high values, concentration not given here.
`CCOc1ncccc1C(=O)OCc1cn2cc(Cl)ccc2n1`: the inhibition was -2.41%.
Then `Cc1nc2ccccc2nc1N/N=C/c1ccc(O)cc1O`, with 95.7% (active).
With `CC1=NN(C(=O)c2ccc(Br)cc2)C(O)(c2ccccc2)C1` (stereo not given), the inhibition was 82.1% (active).
Turning to `Cc1cnc(NC(=O)c2ccc(Cl)nc2)s1`, the inhibition is -5.29%.
Then `COc1cc(OC)cc(-c2cc3ccc(F)cc3cn2)c1`, with 0.168%.
Consider `Cc1cccc(Nc2ccccc2C(=O)NCc2ccco2)c1C`, for which the inhibition is 98.6% (active).
Then `COc1ccc(S(=O)(=O)N2CCN(C(C)C(=O)Nc3ccc(C(C)C)cc3)CC2)cc1` (stereo not given), with -3.15%; and `O=C(OCc1nc2ccccc2[nH]1)C1CCCCC1`, with 0.03%.
Regarding `CC1CCN(C(=O)COC(=O)c2cc(=O)[nH]c3ccccc23)CC1`, the inhibition is 2.67%.
Then `Cc1ccc(NC(=O)C(C)OC(=O)Cc2c[nH]c3ccccc23)cc1S(=O)(=O)N1CCOCC1` (stereo not given), with -3.03%; and `COc1ccccc1N1CCC(N2CCN(CC(C)(C)C)C(CCO)C2)CC1` (stereo not given), with 21.8%.
On to `Cn1c2ccccc2c(=O)c2c(=O)n(Cc3ccco3)c(COc3ccccc3)nc21`, for which the inhibition is 96.8% (active).
As for `COc1cc2ccccc2cc1C(=O)Nc1nc(C)c(C(C)=O)s1`, the inhibition is -3.67%.
Take `COc1ccccc1NC(=O)C(C)OC(=O)c1ccc(-n2cnnn2)cc1` (stereo not given): the inhibition was 7.2%.
Then `Cc1nc(-c2ccc(Cl)cc2)sc1C1(C)CC(c2ccc(Br)cc2)=NO1` (stereo not given), with -3.38%; and `CS(=O)(=O)c1ccc(Cl)c(NC(=O)COC(=O)c2ncc(Cl)c(Cl)c2Cl)c1`, with 0.688%.
With `O=C(NCCCN1CCOCC1)c1ccccc1NS(=O)(=O)c1ccc(Br)cc1`, the inhibition is -9.12%.
Then `COc1ccc(C(=O)CSc2n[nH]c(N)n2)cc1`, with -11%.
Then `C[C@H](NC(=O)c1ccccc1Cl)C(=O)OCC(=O)N1CCN(c2ccccc2)CC1`, with 50.7%; and `COc1ccc2nc3n(c(=O)c2c1)-c1ccc(Cl)cc1C(=O)NC3Cc1ccccc1` (stereo not given), with -0.323%; and `Cc1cc(C(=O)NC2CC(C)(C)Cc3c2cnn3-c2ccccc2)n[nH]1` (stereo not given), with 92.1% (active).
For `Cc1ccc(S(=O)(=O)c2ccc(Oc3ccccc3)cc2)cc1`, the inhibition was -8.5%.
Then `CC1=NNC(=O)C1CCC(=O)N/N=C\c1ccc(Cl)c(Cl)c1` (stereo not given), with 56.7%; and `COc1ccc(NC(=O)Nc2ccc3c(c2)C(=O)N([C@H](C)CO)C[C@H](C)[C@@H](CN(C)C(=O)Nc2ccc4c(c2)OCO4)O3)cc1`, with -7.46%; and `Cc1cc(C)c(C)c(S(=O)(=O)N2CCN(C(=O)c3ccc4c(=O)n5c(nc4c3)CCC5)CC2)c1C`, with -2.44%.
Then `O=C(c1cc(-c2ccc(Cl)cc2)on1)N1CCN(c2ccccc2)CC1`, with 4.35%.
As for `CNS(=O)(=O)c1cccc(C(=O)OCCCC(=O)c2ccccc2)c1`, the inhibition was 1.28%.
Regarding `COc1ccc(/C=C2/SC(=O)N(CCCCCC(=O)Nc3ccccc3C(=O)O)C2=S)cc1`, the inhibition was 98.9% (active).
Then `COc1ccc(C(=O)NCC2CCCN2S(=O)(=O)c2cccs2)cc1OC` (stereo not given), with -12.1%.
For the compound `O=C(COc1ccc2oc3c(c2c1)CCCC3)Nc1ccccn1`, the inhibition is -9.11%.

A word on the inhibition: it is the drop in the measured response relative to a control, in per cent.

Values taken from PubChem BioAssay AID485317 (Broad Institute, 2010).
